Source: PubChem
nsP2pro inh: Primary qHTS for inhibitors of NSP2Pro chikungunya virus (CHIKV). FRET peptide cleavage, nsP2pro, fluorescence 1 h. Potency, µM (top dose mostly 24.9 µM), usual class: inhibitors. 31,000 tested, 1.1% active. AID 1964107, 2024; also: nearly all actives have a fitted effect of over 60% in size
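Purified recombinant nsP2pro (150 nM final) in 10 mM Tris-HCl pH 8.0 with 0.01% Tween 20 was preincubated 15 min at room temperature with compound (7 concentrations, up to 25 uM). FRET peptide 2 substrate (2.5 uM final) was then added; fluorescence was read after 1 h.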
nsP2 cell sec: Secondary cell base assay for inhibitors of NSP2Pro Chikungunya virus (CHIKV); Potency, µM (doses to about 51.1 µM), actives largely listed as inhibitors; shares compounds with nsP2pro inh; cell-based CHIKV nsP2 protease reporter assay; 450 tested, 10% active; AID 1964100, 2024; also: nearly all actives have a fitted effect of over 70% in size
CHIKV NSP2 FL: Selectivity profile for inhibitors of NSP2Pro chikungunya virus (CHIKV): Full length NSP2 enzyme counterscreen (CHIKV-NSP2) | shares compounds with nsP2pro inh | 410 tested, 39% active | Full-length CHIKV NSP2 protease enzymatic counterscreen | Potency, µM (titrated, usually from 50.7 µM), actives largely listed as inhibitors; also: nearly all actives have a fitted effect of over 65% in size
Furin counter: Selectivity profile for inhibitors of NSP2Pro chikungunya virus (CHIKV): Human furin counterscreen; shares compounds with nsP2pro inh; Recombinant human furin enzymatic counterscreen, fluorogenic substrate; Potency, µM (titrated, usually from 50.6 µM), usual class: inhibitors; 410 tested, 6% active; AID 1964102, 2024
nsP2 NS23 pep: Selectivity profile for inhibitors of NSP2Pro chikungunya virus (CHIKV): Endogenous NS2/3 peptide Counterscreen. Purified CHIKV nsP2 protease, endogenous NS2/3 peptide cleavage. 410 tested, 34% active. Potency, µM (top dose mostly 51 µM), most hits filed as inhibitors. shares compounds with nsP2pro inh; also: nearly all actives have a fitted effect of over 55% in size
Papain counter: Selectivity profile for inhibitors of NSP2Pro chikungunya virus (CHIKV): Papain Counterscreen. AID 1964104, 2024. shares compounds with nsP2pro inh. Potency, µM (top dose mostly 51 µM), usual class: inhibitors. purified papain protease activity, enzymatic inhibition. 410 tested, 5% active
nsP2pro confirm: Confirmatory qHTS for inhibitors of NSP2Pro chikungunya virus (CHIKV). shares compounds with nsP2pro inh. CHIKV nsP2 protease enzymatic activity, qHTS. Potency, µM (titrated, usually from 25.5 µM), usual class: inhibitors. 410 tested, 43% active. AID 1964105, 2024; also: nearly all actives have a fitted effect of over 75% in size
HCV NS3 counter: Selectivity profile for inhibitors of NSP2Pro chikungunya virus (CHIKV): NS34A-HCV Counterscreen | shares compounds with nsP2pro inh | 410 tested, 20% active | HCV NS3/4A protease biochemical counterscreen | Potency, µM (highest dose often 50.9 µM), hits mostly inhibitors; also: nearly all actives have a fitted effect of over 55% in size
Hits are given with their value; - = inactive; ? = inconclusive; ! = repeats disagree. The entries come from a sample that favours hits as a whole. Calls follow the shape of the full dose curve.

SMILES	nsP2pro inh	others
O=C(O[C@@H]1Cc2c(O)cc(O)cc2O[C@@H]1c1ccc(O)c(O)c1)c1cc(O)c(O)c(O)c1	?	nsP2 cell sec=-;CHIKV NSP2 FL=23µM;Furin counter=-;nsP2 NS23 pep=15µM;Papain counter=-;nsP2pro confirm=?;HCV NS3 counter=?
c1ccc2c(Nc3ccn[nH]3)nc(-c3ccncc3)nc2c1	-
Cc1cccc2nc(-c3ccco3)c(Nc3ccc4c(c3)OCO4)n12	-
Fc1cccc(-c2nc3ccccc3s2)c1	-
CN(C)CCc1c[nH]c2ccc(CN3CCN(C)S3(=O)=O)cc12	?	nsP2 cell sec=-;CHIKV NSP2 FL=-;Furin counter=-;nsP2 NS23 pep=-;Papain counter=-;nsP2pro confirm=-;HCV NS3 counter=-
CCCCCCCC(=O)O	-
O=C(NCCc1nc2ccccc2n1CCOc1ccccc1[N+](=O)[O-])C1CCCCC1	-
CN(C)CC(=O)N1CCC[C@@H](n2nc(-c3ccc(Oc4ccccc4)cc3)c3c(N)ncnc32)C1	-
O=C(Nc1ccc(F)cc1)c1ccc2cc[nH]c2n1	-
COc1ccc(Cl)cc1CNCCSc1nnnn1-c1ccccc1	-
O=C1CN(Cc2ccc(Cl)cc2)CCN1c1ccc(Cl)nn1	-
Cc1nc(-c2cn(C3CCCN(C(=O)c4ccc(Cl)s4)C3)nn2)no1 (stereo not given)	-
C[C@@H]1C[C@H](O)/C=C/[C@H](O)[C@@H](O)CC(=O)O1	-
CCOC(=O)CC(SP(=S)(OC)OC)C(=O)OCC (stereo not given)	8.8µM	nsP2 cell sec=-;CHIKV NSP2 FL=23µM;Furin counter=-;nsP2 NS23 pep=18µM;Papain counter=?;nsP2pro confirm=5.7µM;HCV NS3 counter=-
CC(C)(C)c1ccc(S(=O)(=O)Nc2ccc(-n3ccnc3)cc2)cc1	-
Cc1ccc(-c2cc(C(=O)Nc3cccc4ccccc34)c3ccccc3n2)cc1C	-
CCOC(=O)c1c2c3c(cccc3[nH]c1=O)C(=O)c1ccccc1-2	?	nsP2 cell sec=-;CHIKV NSP2 FL=-;Furin counter=-;nsP2 NS23 pep=-;Papain counter=-;nsP2pro confirm=-;HCV NS3 counter=-
OCC1OC(Oc2cc(O)c3c(c2)OC(c2ccc(O)cc2)C(O)C3)C(O)C1O (stereo not given)	-
O=C(OCCN(CCO)CCO)c1ccccc1O	-
CC(C)CCNC(=O)[C@H](CC(C)C)NC(=O)[C@H]1O[C@@H]1C(=O)NCc1cccc(C#N)c1	2.5µM	nsP2 cell sec=?;CHIKV NSP2 FL=6.5µM;Furin counter=-;nsP2 NS23 pep=5.8µM;Papain counter=2.6µM;nsP2pro confirm=2.5µM;HCV NS3 counter=-
